This is one part of a sample in which hits are shown more often than they occur.
BL2 CD40 inh – inhibitors of CD40-induced NF-kB signaling, primary screen, BL2 cells, luciferase reporter, single point; CD40L-induced, 4 h; inhibition, % at 10 µM; 83,000 compounds, 0.94% hits;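 active = mean inhibition of at least 50% with a set share of replicates also reaching that level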;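 note: 0% = neutral control wells and 100% = IKK inhibitor VII at 50 µM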
* hit, by the source's call; [ ] = another dose, or the depositor's remark.

SMILES	BL2 CD40 inh
Cc1ccc(OCc2cc(C(=O)N3CCc4sccc4C3)no2)cc1C	38*
O=C(NCc1ccccn1)c1cc(-c2ccccc2)on1	-24
Cc1oc(-c2nc3ccccc3n2C)cc1C(=O)c1ccccc1	62*
N#C[C@@H]1[C@H](c2ccccc2-c2ccccc2)[C@H](CO)N1C(=O)Cc1ccncc1	10[25 µM]
COc1ccc2c3c([nH]c2c1)[C@H](CO)N(Cc1ccc(Cl)cc1)CC31CN(S(C)(=O)=O)C1	14[25 µM]
O=C(c1ccc(F)cc1)N1CC(=O)N2[C@H](CO)[C@H](c3ccc(C#CC4CCCC4)cc3)[C@H]2C1	19
O=C(N[C@H]1CC[C@H](CCNC(=O)C2CCOCC2)O[C@@H]1CO)c1ccncc1	-4
O=C(Nc1nc2c(s1)CCCC2)Oc1ccccc1	-32
CN1C[C@@H]2[C@H](c3ccccc31)[C@H](CO)N2C(=O)C1CCOCC1	11[25 µM]
CC(C)[C@@H]1C(=O)N[C@H](c2ccc3c(c2)OCO3)CC=CC[C@@H](C)Oc2ccccc2C(=O)N1C (mixture of isomers)	-1
CN1c2ccc(C3=CCCCC3)cc2[C@@H]2[C@@H](CCN2C(=O)NC2CCCCC2)[C@H]1CO	9
COc1ccccc1S(=O)(=O)N1CC[C@@H]2[C@@H](CO)Nc3ccc(-c4ccc(C#N)cc4)cc3[C@@H]21	3[25 µM]
O=C(C[C@@H]1CC[C@H](NC(=O)C2CC2)[C@@H](CO)O1)Nc1ccccc1	-2[25 µM]
O=C(Cc1ccncc1)Nc1ccc2c(c1)[C@H]1C[C@@H](CC(=O)N3CCc4ccccc4C3)O[C@H](CO)[C@H]1O2	10[25 µM]
O=C(NC1=NCCS1)c1cc2ccccc2o1	63*
S=C(CSc1ccccc1)Nc1cccc2ccccc12	-24
COc1ccc(-c2ccc([C@@H]3[C@H](C#N)N(C(=O)NC4CCCCC4)[C@H]3CO)cc2)cc1	-18
COc1cccc(-c2ccc3c(c2)[C@H]2[C@H](CCN2C(=O)C2CCCC2)[C@H](CO)N3)c1	-13
N#C[C@@H]1[C@@H](c2ccc(C#Cc3ccccc3F)cc2)[C@@H](CO)N1C(=O)C1CCCC1	-21
C[C@H]1CN([C@@H](C)CO)C(=O)c2ccccc2-c2ccccc2CO[C@H]1CN(C)S(=O)(=O)c1cccc(F)c1	3
Oc1ccccc1-c1cc(-c2ccc3c(c2)OCCO3)n[nH]1	54*
Nc1c(S(=O)(=O)c2ccccc2)c2nc3ccccc3nc2n1CCN1CCOCC1	10
CCC(=O)N1[C@@H]2c3ccc(-c4cncnc4)c(=O)n3C[C@H]1[C@H](CO)[C@H]2C(=O)N1CCc2ccccc2C1	-6[25 µM]
O=C1C[C@@H](c2ccccc2)C(=O)N[C@H](c2ccccc2)C/C=C\C[C@H](c2ccccc2)N1	5[25 µM]
Cc1noc(C)c1S(=O)(=O)Nc1ccc2c(c1)CC(=O)N([C@@H](C)CO)C[C@@H](C)[C@@H](CN(C)Cc1ccc(Oc3ccccc3)cc1)O2	74*[25 µM]
SMILES	BL2 CD40 inh
N#C[C@H]1[C@H](c2ccc(C3=CCCCC3)cc2)[C@@H](CO)N1C(=O)c1cccc(F)c1	-17[25 µM]
COc1ccc(OCc2cccc(C(=O)NN)c2)cc1	25*
C[C@@H]1CCCCO[C@@H](CN(C)C(=O)Cc2ccccc2)[C@@H](C)CN([C@@H](C)CO)C(=O)c2cc(NS(C)(=O)=O)ccc2O1	-1[25 µM]
O=C(N/N=C/c1cccc(O)c1)c1ccc2c(c1)OCCO2	75*
CCCNC(=O)c1cc2c(c(-c3cccc(-c4cc5ccccc5o4)c3)n1)[C@H](CCO)N(C(=O)NC(C)C)C2	56*[25 µM]
CCC(=O)N1[C@H](CO)[C@H](c2ccc(-c3ccc(F)cc3)cc2)[C@@H]1CNC(C)=O	4
O=C(Cc1ccccc1)N1C[C@@H]2[C@H](c3ccccc31)[C@@H](CO)N2C(=O)C1CCCC1	5
O=C(N/N=C/c1cccnc1)c1ccc2c(c1)OCO2	-33
Cc1ccc(C(=O)CCC(=O)Nc2ccc(C)cn2)cc1	9
COc1ccccc1C#Cc1ccc([C@@H]2[C@H]3CN(CCC(F)(F)F)CCCCN3[C@H]2CO)cc1	-20[25 µM]
CC(C)NC(=O)N1[C@H](C#N)[C@@H](c2ccc(C#CC3CCCCC3)cc2)[C@@H]1CO	-3
COc1ccc(OCc2ccc(C(=O)N3CCOCC3)cc2)cc1	-23
O=C(Nc1ncccc1O)c1ccc(OCC2CCCO2)cc1 (centres undefined)	39
Cc1noc(C)c1NC(=O)N(C)C[C@H]1OCc2ccccc2-c2ccccc2C(=O)N([C@@H](C)CO)C[C@@H]1C	-19[25 µM]
Cc1ccccc1N1CCN(S(=O)(=O)CC23CCC(C[C@@H]2NC(=O)[C@@H](N)CCS(C)(=O)=O)C3(C)C)CC1 (some centres undefined)	4[25 µM]
COC(=O)CCCNc1ncccc1[N+](=O)[O-]	7
CNC[C@@H]1Oc2ccc(NC(=O)Cc3cn(C)c4ccccc34)cc2C(=O)N([C@@H](C)CO)C[C@@H]1C	7
CCS(=O)(=O)N1CC(=O)N2[C@@H](CO)[C@H](c3ccc(C#CC4CCCCC4)cc3)[C@@H]2C1	3[25 µM]
CCN(CC)c1c([N+](=O)[O-])ncn1C	4
CN(C)c1ccc(C=c2c3cc([N+](=O)[O-])ccc3n3c2cc(-c2ccccc2)[n+]3C)cc1	91*
COc1ccc(-c2ccc(C3[C@H]4CNC[C@@H]3N4C(=O)Nc3ccccc3F)cc2)cc1 (some centres undefined)	-41
CNS(=O)(=O)c1cccc(C(=O)OCC(=O)c2ccc3c(c2)OCCO3)c1	25
O=C(NCC[C@@H]1CC[C@@H](NS(=O)(=O)Cc2ccccc2)[C@@H](CO)O1)C1CCCC1	3
CCCNC(=O)N1C[C@@H]2[C@H](c3ccccc31)[C@H](CO)N2C(=O)Nc1ccc(F)cc1	17
Cn1ccc(=O)c2cc([N+](=O)[O-])ccc21	1
SMILES	BL2 CD40 inh
C[C@@H]1CCCCO[C@H](CN(C)S(=O)(=O)c2ccc(F)cc2)[C@H](C)CN([C@@H](C)CO)C(=O)c2cc(N(C)C)ccc2O1	-7[25 µM]
C[C@@H]1CN([C@@H](C)CO)C(=O)c2c(c3ccccc3n2C)-c2ccccc2CO[C@H]1CN(C)C(=O)Nc1cccc(C(F)(F)F)c1	70*[25 µM]
COc1ccc(NC(=O)CN(C)C(=O)c2cc(-c3ccco3)nc3ccccc23)cc1	-6
C=C(CN(C)C)C(=O)c1cc(C)ccc1C	91*
COC(=O)C12OCC34C(CC5C(C)=C(O)C(=O)CC5(C)C3C(O)C1O)OC(=O)C(OC(=O)C=C(C)C)C24 (centres undefined)	103*
CC(=O)[C@@]1(O)CC[C@H]2[C@@H]3C[C@H](C)C4=CC(=O)C=C[C@]4(C)[C@@]3(F)[C@@H](O)C[C@@]21C	23
O=C1CC(c2cccs2)Sc2nc3ccccc3n21 (centres undefined)	-108
OCc1ccc(O)c2ncccc12	29
CC(=O)N(C)C[C@H]1Oc2ccc(N)cc2C(=O)N(C)C[C@@H]1C	7
CCCNC(=O)C[C@H]1CC[C@@H]2[C@H](COc3ccc(NC(=O)NCCC)cc3C(=O)N2C)O1	19
CCCC(=O)NC1=C(Cl)C(=O)c2ccccc2C1=O	107*
N#Cc1ccc(-c2ccc3c(c2)[C@@H]2[C@@H](CCN2C(=O)c2ccc4c(c2)OCO4)[C@H](CO)N3)cc1	3[25 µM]
CO[C@@H]1CN(C)C(=O)c2cc(NS(=O)(=O)c3ccccc3C)ccc2OC[C@@H](C)N(S(=O)(=O)c2ccccc2)C[C@H]1C	9[25 µM]
CC(C)NC(=O)Nc1ccc2c(c1)C(=O)N(C)C[C@H](C)[C@H](CN(C)C(=O)OC(C)(C)C)O2	0
CCC(=O)N1[C@H](CO)[C@H](c2ccc(C3=CCCC3)cc2)[C@@H]1CNC1CCCCC1	2[25 µM]
CC(OC(=O)c1ccccn1)C(=O)Nc1ccc2c(c1)OCCO2 (centres undefined)	-1
